Measured values reported in PubChem BioAssay (NCATS).
Inconclusive results are not listed. Where a call stands in place of a potency, no number is given. Calls of active or inactive are those of the source. Unless noted, calls come from the whole dose curve.

Assays:
[1] = biological target: Retinoic acid receptor RXR-alpha (Homo sapiens) (UniProt P19793); test: qHTS assay for small molecule agonists of retinoid X receptor alpha signaling (AID 588544)
[2] = biological target: Thyroid hormone receptor beta (Homo sapiens) (UniProt P10828); test: qHTS assay for small molecule agonists of thyroid hormone receptor beta signaling (AID 588545)
In short: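 TR-UAS-bla-GripTite HEK 293 cells in medium with 2% charcoal/dextran FBS, 0.1 mM NEAA and 1 mM sodium pyruvate were treated with titrated compounds for 18 hrs at 37 C. Beta-lactamase reporter was read with CCF4 dye (ex 405, em 460/530 nm); EC50 from Hill fits.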

[3] = qHTS assay for small molecule antagonists of retinoid X receptor alpha signaling (AID 588546; active = well fitted inhibition curve with a large enough effect in the signal ratio, with a control signal flat, not every such curve was filed as active; the % refers to the signal ratio;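 note: cells stimulated with 9-cis-retinoic acid as agonist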); conditions: HEK293T RXRa-UAS-bla, beta-lactamase ratio, antagonist mode; measured here: W530 green channel, cytotoxicity proxy
In short: (§1)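 Beta-lactamase reporter inhibition, read as CCF4 fluorescence ratio (ex 405, em 460/530 nm) after 2 h at RT. HEK293T UAS-bla cells, 2500/well, were stimulated with 9-cis-RA at 500 or 100 nM final alongside test compound for 18 h at 37 C.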

[4] = biological target: Retinoic acid receptor RXR-alpha (Homo sapiens) (UniProt P19793); test: as above; conditions: HEK293T RXRa-UAS-bla, beta-lactamase ratio, antagonist mode
In short: as §1

[5] = biological target: Thyroid hormone receptor beta (Homo sapiens) (UniProt P10828); test: qHTS assay for small molecule antagonists of thyroid hormone receptor beta signaling (AID 588547; active = well fitted inhibition curve with a large enough effect in the signal ratio, with a control signal flat, not every such curve was filed as active; the % refers to the signal ratio;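 note: cells stimulated with 0.4 nM T3 agonist during compound exposure; series mostly up to about 77 µM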); conditions: TR-UAS-bla HEK293, beta-lactamase ratio, antagonist mode, 18 h
In short: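 TR-UAS-bla GripTite HEK293 cells in 2% charcoal/dextran FBS medium were preincubated 4 h at 37 C, given compound (0.59 nM to 92 uM) plus 0.4 nM T3 (final) for 18 h, then CCF4 for 2 h at RT; Hill fit gave IC50.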

[6] = biological target: Voltage-gated inwardly rectifying potassium channel KCNH2 (Homo sapiens) (UniProt Q12809); test: qHTS Assay for Small Molecule Inhibitors of the Human hERG Channel Activity (AID 588834; active = well fitted curve in the direction sought with a large enough effect; an effect the other way counts as inactive or inconclusive;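 note: top concentration of the series differs between compounds; lower thallium flux fluorescence means stronger hERG block; nearly all actives have a fitted effect of over 50% in size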)
In short: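 In hERG-transduced U2OS cells, dye-loaded for 1 hr at room temperature in dark, test compounds incubated 10 min at 37 °C before thallium stimulation. AC50 values derived by Hill modelling of concentration-response.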

[7] = biological target: Luciferin 4-monooxygenase (Photinus pyralis) (UniProt P08659); test: Biochemical firefly luciferase enzyme assay for NPC (AID 624030; active = well fitted curve in the direction sought with a large enough effect; an effect the other way counts as inactive or inconclusive; note: nearly all actives have a fitted effect of over 70% in size; note: potency is the fitted concentration of half-maximal effect)
In short: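 Counter-screen for direct inhibition of the luciferase enzyme by approved-drug library compounds, run at 10 nM enzyme in 50 mM Tris acetate (final). Luminescence was read within 5 min of enzyme-buffer addition and normalized to PTC124 versus DMSO (0%).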

[8] = S16 Schwann cell PMP22 intronic element firefly luciferase assay (AID 624032; active = well fitted curve in the direction sought with a large enough effect; an effect the other way counts as inactive or inconclusive; note: potency is the fitted concentration of half-maximal effect; nearly all actives have a fitted effect of over 30% in size); conditions: S16 rat Schwann cells, PMP22 element FLuc, 24 h
In short: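 Rat S16 Schwann cells stably carrying a PMP22 intronic element-driven Fluc reporter were seeded overnight, then exposed to compounds for 24 h at 37 °C. Luminescence was normalized to PTC124 (positive control) and DMSO (0% activity).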

[9] = S16 Schwann cell PMP22 intronic element beta-lactamase assay (AID 624044); conditions: S16 rat Schwann cells, PMP22 element beta-lactamase FRET, 24 h; note: potency is the fitted concentration of half-maximal effect; nearly all actives have a fitted effect of over 15% in size
In short: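 Beta-lactamase reporter under a PMP22 intronic regulatory element in stable S16 rat Schwann cells; 24 h compound exposure. 460 nm blue signal normalized between DMSO (0%) and potassium clavulanate, with 535 nm FRET tracking viability; curves classed by r2 and response.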

[10] = S16 Schwann cell viability assay (CellTiter-Glo assay) (AID 624031; active = well fitted curve in the direction sought with a large enough effect; an effect the other way counts as inactive or inconclusive;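 note: native untransfected S16 rat Schwann cells; cellular ATP luminescence as a viability measure; series mostly up to about 58 µM; nearly all actives have a fitted effect of over 70% in size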)
In short: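 Cells were seeded at 500-750 per well in phenol red-free DMEM with 10% FBS and left overnight. Compounds or DMSO were pinned in, incubation ran 24 h at 37 °C/5% CO2, then CellTiter-Glo reagent was added and luminescence measured.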

Chain of Luciferin 4-monooxygenase (Photinus pyralis) (P08659 whole entry, looked up): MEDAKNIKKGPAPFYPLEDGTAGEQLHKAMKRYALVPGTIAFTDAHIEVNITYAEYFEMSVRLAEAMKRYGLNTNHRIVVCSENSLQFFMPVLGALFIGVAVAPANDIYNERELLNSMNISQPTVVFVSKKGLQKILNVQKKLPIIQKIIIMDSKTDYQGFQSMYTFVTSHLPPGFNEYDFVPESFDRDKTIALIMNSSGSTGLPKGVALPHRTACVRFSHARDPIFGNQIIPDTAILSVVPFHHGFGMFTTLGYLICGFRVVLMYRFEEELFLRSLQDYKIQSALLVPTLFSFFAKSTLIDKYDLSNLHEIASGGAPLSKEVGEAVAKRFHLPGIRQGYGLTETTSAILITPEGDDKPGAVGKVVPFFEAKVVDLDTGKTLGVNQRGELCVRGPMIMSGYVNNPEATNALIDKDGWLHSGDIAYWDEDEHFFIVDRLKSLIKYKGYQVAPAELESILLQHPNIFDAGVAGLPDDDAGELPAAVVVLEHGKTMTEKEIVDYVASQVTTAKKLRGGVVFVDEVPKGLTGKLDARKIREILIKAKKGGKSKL
Chain of Voltage-gated inwardly rectifying potassium channel KCNH2 (Homo sapiens) (Q12809 whole entry, looked up): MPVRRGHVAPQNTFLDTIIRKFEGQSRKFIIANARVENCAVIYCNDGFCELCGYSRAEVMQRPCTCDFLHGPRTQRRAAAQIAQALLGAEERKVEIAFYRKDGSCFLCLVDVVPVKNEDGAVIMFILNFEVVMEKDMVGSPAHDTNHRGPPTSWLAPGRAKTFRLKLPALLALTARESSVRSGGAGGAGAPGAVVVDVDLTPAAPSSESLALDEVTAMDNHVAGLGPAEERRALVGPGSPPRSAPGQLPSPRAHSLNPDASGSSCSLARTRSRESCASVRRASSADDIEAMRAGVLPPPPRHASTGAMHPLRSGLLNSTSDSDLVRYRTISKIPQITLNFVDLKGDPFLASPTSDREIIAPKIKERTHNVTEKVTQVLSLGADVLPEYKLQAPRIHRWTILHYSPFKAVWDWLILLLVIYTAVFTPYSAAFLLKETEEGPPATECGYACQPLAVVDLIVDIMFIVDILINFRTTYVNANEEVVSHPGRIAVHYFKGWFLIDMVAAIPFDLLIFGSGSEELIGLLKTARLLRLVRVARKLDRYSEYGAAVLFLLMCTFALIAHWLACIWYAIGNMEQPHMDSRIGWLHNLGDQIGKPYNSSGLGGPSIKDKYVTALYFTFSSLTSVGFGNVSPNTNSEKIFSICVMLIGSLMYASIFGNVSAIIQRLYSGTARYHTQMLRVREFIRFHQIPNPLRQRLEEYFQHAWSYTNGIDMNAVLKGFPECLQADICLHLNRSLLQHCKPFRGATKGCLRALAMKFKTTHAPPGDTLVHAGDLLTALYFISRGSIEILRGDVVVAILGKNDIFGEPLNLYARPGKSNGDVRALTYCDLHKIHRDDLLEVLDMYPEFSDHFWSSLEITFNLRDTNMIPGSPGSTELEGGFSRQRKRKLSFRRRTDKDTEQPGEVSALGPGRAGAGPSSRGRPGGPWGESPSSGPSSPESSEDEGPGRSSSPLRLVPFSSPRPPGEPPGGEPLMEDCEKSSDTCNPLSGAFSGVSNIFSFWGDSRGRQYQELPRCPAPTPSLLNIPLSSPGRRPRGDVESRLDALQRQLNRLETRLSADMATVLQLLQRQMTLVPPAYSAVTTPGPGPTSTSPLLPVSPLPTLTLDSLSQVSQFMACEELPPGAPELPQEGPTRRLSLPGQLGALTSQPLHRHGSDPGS
Chain of Retinoic acid receptor RXR-alpha (Homo sapiens) (P19793 whole entry, looked up): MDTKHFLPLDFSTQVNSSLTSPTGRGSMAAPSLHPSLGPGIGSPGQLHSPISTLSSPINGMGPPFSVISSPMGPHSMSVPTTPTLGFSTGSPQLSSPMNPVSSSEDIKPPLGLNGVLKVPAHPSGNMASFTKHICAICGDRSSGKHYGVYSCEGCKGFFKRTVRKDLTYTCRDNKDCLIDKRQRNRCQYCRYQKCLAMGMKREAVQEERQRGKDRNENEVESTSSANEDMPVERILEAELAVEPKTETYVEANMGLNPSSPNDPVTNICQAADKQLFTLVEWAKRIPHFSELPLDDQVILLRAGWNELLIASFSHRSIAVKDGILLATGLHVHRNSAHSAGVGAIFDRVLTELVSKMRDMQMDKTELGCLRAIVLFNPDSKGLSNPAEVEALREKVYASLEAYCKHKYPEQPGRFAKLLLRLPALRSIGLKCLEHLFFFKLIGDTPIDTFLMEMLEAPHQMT
Chain of Thyroid hormone receptor beta (Homo sapiens) (P10828 whole entry, looked up): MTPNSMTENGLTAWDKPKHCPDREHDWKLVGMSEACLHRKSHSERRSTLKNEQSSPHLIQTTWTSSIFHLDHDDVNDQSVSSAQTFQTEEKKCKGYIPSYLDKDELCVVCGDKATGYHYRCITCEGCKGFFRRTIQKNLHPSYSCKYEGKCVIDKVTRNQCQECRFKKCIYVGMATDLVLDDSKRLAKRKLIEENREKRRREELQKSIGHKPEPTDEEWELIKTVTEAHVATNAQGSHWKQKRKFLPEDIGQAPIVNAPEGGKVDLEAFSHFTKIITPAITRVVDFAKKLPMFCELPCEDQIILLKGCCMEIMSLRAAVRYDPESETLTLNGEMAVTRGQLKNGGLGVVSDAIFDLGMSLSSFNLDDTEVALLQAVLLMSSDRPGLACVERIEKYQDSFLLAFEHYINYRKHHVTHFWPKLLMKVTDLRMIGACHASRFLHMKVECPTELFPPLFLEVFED

Q: Which results are given for `Nc1ccccc1N`?
A: outcome [1]: inactive; outcome [2]: inactive; max response [3]: 1.4%; max response [4]: -8.62% (inactive); activity change % (negative = inhibition) [5]: -38.2% (inactive); outcome [6]: inactive; Potency [7]: 2630 nM (active)

Q: Which Potency [7] does the source give for `CC[C@]1(O)CC2CN(CCc3c([nH]c4ccccc34)[C@@](C(=O)OC)(c3cc4c(cc3OC)N(C)[C@H]3[C@@](O)(C(=O)OC)[C@H](OC(C)=O)[C@]5(CC)C=CCN6CC[C@]43[C@@H]65)C2)C1` (stereo partly drawn) here?
A: The Potency was “inactive”.

Q: What about the Potency [8] of the same compound?
A: The Potency was 721 nM (active).

Q: What about the Potency [9] of the same compound?
A: The Potency was 224 nM (active).

Q: Which outcome [1] does the source give for `CC(=O)O[C@H]1C(=O)[C@@]2(C)[C@H]([C@H](OC(=O)c3ccccc3)[C@]3(O)C[C@H](OC(=O)[C@H](O)[C@@H](NC(=O)c4ccccc4)c4ccccc4)C(C)=C1C3(C)C)[C@]1(OC(C)=O)CO[C@@H]1C[C@@H]2O` here?
A: The outcome was “inactive”.

Q: And the outcome [2]?
A: Its outcome is “inactive”.

Q: And the activity change % (negative = inhibition) [5]?
A: The activity change % (negative = inhibition) was -8.03% (inactive).

Q: And the outcome [6]?
A: Its outcome is “inactive”.

Q: And the Potency [7]?
A: Its Potency is “inactive”.

Q: What about the outcome [10] of the same compound?
A: Its outcome is “inactive”.

Q: Which results are given for `Cc1ccc(N)cc1O`?
A: outcome [1]: inactive; outcome [2]: inactive; max response [3]: -3.5%; max response [4]: 0.585% (inactive); activity change % (negative = inhibition) [5]: -1.32% (inactive); outcome [6]: inactive

Q: With `CC(=O)O[C@@H]1CC(C)=C2[C@H]1[C@H](C)CC[C@H]2/C=C(\C)C(=O)O` as the compound, how does the outcome [1] read?
A: Its outcome is “inactive”.

Q: And the outcome [2]?
A: The outcome was “inactive”.

Q: What about the max response [3] of the same compound?
A: Its max response is -4.2%.

Q: And the max response [4]?
A: Its max response is 22.1% (inactive).

Q: What about the activity change % (negative = inhibition) [5] of the same compound?
A: Its activity change % (negative = inhibition) is 19.9% (inactive).

Q: And the outcome [6]?
A: The outcome was “inactive”.
